The text below walks through data of PubChem BioAssay (EPA / NIEHS).

Structures are written as SMILES. Records with an inconclusive call do not appear. The source made the active and inactive calls. How the source made its calls, unless noted: active means hit-call score of the fitted dose curve at least 0.9, where 1 is the maximum; inconclusive means response in the unintended direction; inactive means score below 0.9.

For orientation: AC50 means the concentration at which the activity in the assay is half-maximal.

The first test can be described thus: STM_H9_OrnithineISnorm_perc: Stemina devTOX quickPredict H9 human embryonic stem cell (hESC)-based Assay for Ornithine (ORN) Metabolite Biomarker, Normalized (AID 2283712; active means hit-call score of the fitted dose curve at least 0.9, where 1 is the maximum; inactive means score below 0.9;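 further: ornithine released into spent medium during last day measured by mass spectrometry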). In a few lines:
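H9 human embryonic stem cells kept pluripotent receive test chemical over 72 h, refreshed daily by media exchange. Media from the closing 24 h is deproteinized and analysed by UPLC-HRMS on an amide column; ornithine signal is scaled to labelled standard and vehicle.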
As to `CC(C)Nc1nc(Cl)nc(NC(C)C)n1`, the AC50 was 0.0393 µM (active).
As for `CO/N=C(/C1=NOCCO1)c1ccccc1Oc1ncnc(Oc2ccccc2Cl)c1F`, the AC50 was 24 µM (active).
`CCCN(CC)CC1COC2(CCC(C(C)(C)C)CC2)O1` (stereo not drawn): the result was inactive.
As to `CS(=O)(=O)c1cc(C(F)(F)F)ccc1C(=O)c1cnoc1C1CC1`, the AC50 is 0.0772 µM (active).
Turning to `N#CN=C1SCCN1Cc1ccc(Cl)nc1`, the result was inactive.
On to `CC(C)C1(C)N=C(c2ncccc2C(=O)O)NC1=O` (stereo not drawn), for which the outcome was inactive.
For the compound `CCN(CC)C(=O)C(C)Oc1cccc2ccccc12` (stereo not drawn), the half-maximal activity concentration (AC50) was 50 µM (active).
The same measure, in the same setting: for `CCCCC(O)(Cn1cncn1)c1ccc(Cl)cc1Cl` (stereo not drawn) the value was 85.1 µM (active); for `Clc1cccc(C(Cl)(Cl)Cl)n1`, 19.7 µM (active); for `COc1ccc(-c2ccccc2)cc1NNC(=O)OC(C)C`, 42.1 µM (active).
`COc1cc(OC)nc(NC(=O)NS(=O)(=O)c2ncccc2OCC(F)(F)F)n1`: the outcome was inactive.
Same read-out and setting: for `CS(=O)(=O)c1ccc(C(=O)C2C(=O)CCCC2=O)c([N+](=O)[O-])c1` the value was “inactive”.
On the same count and under the same terms, to `O=C1C2CC=CCC2C(=O)N1SC(Cl)(Cl)Cl` (stereo not drawn) belongs “inactive”.

The next test is described as follows: STM_H9_CystineISnorm_perc: Stemina devTOX quickPredict H9 human embryonic stem cell (hESC)-based Assay for Cystine (CYSS) Metabolite Biomarker, Normalized (AID 2283713; active means hit-call score of the fitted dose curve at least 0.9, where 1 is the maximum; inactive means score below 0.9). In a few lines: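 H9 hESC, pluripotent; compound 72h, re-dosed q24h with medium change. Last-24h medium → 40% acetonitrile deproteinization → UPLC-HRMS. CYSS area / C13-CYSS standard, then % of 0.1% DMSO median.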
Consider `CC(C)Nc1nc(Cl)nc(NC(C)C)n1`, for which the AC50 was 5.93 µM (active).
On the same count and under the same terms, for `CO/N=C(/C1=NOCCO1)c1ccccc1Oc1ncnc(Oc2ccccc2Cl)c1F` the value was 9.72 µM (active); for `CCCN(CC)CC1COC2(CCC(C(C)(C)C)CC2)O1` (stereo not drawn), 1.03 µM (active).
As to `CS(=O)(=O)c1cc(C(F)(F)F)ccc1C(=O)c1cnoc1C1CC1`, the result was inactive.
Same read-out and setting: to `N#CN=C1SCCN1Cc1ccc(Cl)nc1` belongs “inactive”; to `CC(C)C1(C)N=C(c2ncccc2C(=O)O)NC1=O` (stereo not drawn), “inactive”.
Take `CCN(CC)C(=O)C(C)Oc1cccc2ccccc12` (stereo not drawn): the AC50 was 5.52 µM (active).
The same measure, in the same setting: for `CCCCC(O)(Cn1cncn1)c1ccc(Cl)cc1Cl` (stereo not drawn) the value was 78.9 µM (active).
For the compound `Clc1cccc(C(Cl)(Cl)Cl)n1`, the outcome was inactive.
For the compound `COc1ccc(-c2ccccc2)cc1NNC(=O)OC(C)C`, the AC50 is 30.5 µM (active).
Consider `COc1cc(OC)nc(NC(=O)NS(=O)(=O)c2ncccc2OCC(F)(F)F)n1`, for which the outcome was inactive.
On the same count and under the same terms, for `CS(=O)(=O)c1ccc(C(=O)C2C(=O)CCCC2=O)c([N+](=O)[O-])c1` the value was “inactive”; for `O=C1C2CC=CCC2C(=O)N1SC(Cl)(Cl)Cl` (stereo not drawn), “inactive”.

A further test can be described thus: STM_H9_OrnCyssISnorm_ratio: Stemina devTOX quickPredict H9 human embryonic stem cell (hESC)-based Assay for Ornithine (ORN):Cystine (CYSS) Ratio (AID 2283714). The essentials:
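Steps: H9 hESCs in pluripotent state dosed 72h, medium plus compound renewed every 24h; conditioned medium from the final 24h deproteinized in 40% acetonitrile; ORN and CYSS quantified by UPLC-HRMS with C13 spike-ins; ratio relative to vehicle.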
For the compound `CC(C)Nc1nc(Cl)nc(NC(C)C)n1`, the AC50 is 5.16 µM (active).
Same read-out and setting: for `CO/N=C(/C1=NOCCO1)c1ccccc1Oc1ncnc(Oc2ccccc2Cl)c1F` the value was 18.2 µM (active); for `CCCN(CC)CC1COC2(CCC(C(C)(C)C)CC2)O1` (stereo not drawn), 1.3 µM (active).
In the case of `N#CN=C1SCCN1Cc1ccc(Cl)nc1`, the outcome was inactive.
Take `CCN(CC)C(=O)C(C)Oc1cccc2ccccc12` (stereo not drawn): the AC50 was 6.66 µM (active).
The same measure, in the same setting: for `CCCCC(O)(Cn1cncn1)c1ccc(Cl)cc1Cl` (stereo not drawn) the value was 76.5 µM (active); for `COc1ccc(-c2ccccc2)cc1NNC(=O)OC(C)C`, 36.1 µM (active).
Regarding `CS(=O)(=O)c1ccc(C(=O)C2C(=O)CCCC2=O)c([N+](=O)[O-])c1`, the result was inactive.

The next test can be described thus: CEETOX_H295R_MTT_cell_viability: Viability Assessment in the CeeTox HT-H295R MTT Assay (AID 2283718; active means hit-call score of the fitted dose curve at least 0.9, where 1 is the maximum; inactive means score below 0.9). The essentials:
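MTT reduction (0.5 mg/ml, 4 h at 37 C; absorbance at 570 and 650 nm) gave viability as background-corrected percent change versus controls. H295R cells had 48 h forskolin (10 uM) prestimulation, then 48 h chemical exposure at 0.1% DMSO.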
With `COc1cc(Cl)c(OC)cc1Cl`, the result was inactive.
The same measure, in the same setting: to `CC(C)Nc1nc(Cl)nc(NC(C)C)n1` belongs “inactive”; to `CCCN(CC)CC1COC2(CCC(C(C)(C)C)CC2)O1` (stereo not drawn), “inactive”; to `Nc1cnn(-c2ccccc2)c(=O)c1Cl`, “inactive”.
Same read-out and setting: to `COC(=O)NC(=S)Nc1ccccc1NC(=S)NC(=O)OC` belongs “inactive”; to `N#CN=C1SCCN1Cc1ccc(Cl)nc1`, “inactive”; to `CCN(CC)C(=O)C(C)Oc1cccc2ccccc12` (stereo not drawn), “inactive”.
`Cc1c(COC(=O)[C@@H]2[C@H](/C=C(\Cl)C(F)(F)F)C2(C)C)cccc1-c1ccccc1`: the result was inactive.
For `CCCC(=NOCC)C1=C(O)CC(CC(C)SCC)CC1=O` (stereo not drawn), the call was inactive.
On the same count and under the same terms, for `CCOc1cc(C(C)(C)C)ccc1C1COC(c2c(F)cccc2F)=N1` (stereo not drawn) the value was “inactive”; for `COP(=S)(OC)SCn1nnc2ccccc2c1=O`, “inactive”; for `Clc1nc(Cl)nc(Nc2ccccc2Cl)n1`, “inactive”.
The same measure, in the same setting: to `O=C1C2CC=CCC2C(=O)N1SC(Cl)(Cl)Cl` (stereo not drawn) belongs “inactive”.

A further test is described as follows: Tanguay_ZF_120hpf_ActivityScore_legacy: (Legacy) Oregon State University Tanguay Lab 120 Hour Post-fertilization zebrafish Assay Score for Activity (AID 2283742).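 On AC50: dechorionated Tropical 5D wild-type zebrafish embryos held singly per well; static exposure from 6 hpf until 120 hpf at 28 °C.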 The essentials: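 Embryos are staged, enzymatically dechorionated at 4 hpf, placed individually at 6 hpf, then held in test chemical (0.64% DMSO) at 28C until 120 hpf. Mortality and malformations are scored by brightfield, with non-mortality endpoints skipped for dead embryos.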
Regarding `CCOP(=O)(OCC)Oc1nc(Cl)c(Cl)cc1Cl`, the AC50 is 1.15 µM (active).
In the case of `COc1cc(Cl)c(OC)cc1Cl`, the result was inactive.
The same measure, in the same setting: to `COC(=O)NS(=O)(=O)c1ccc(N)cc1` belongs “inactive”; to `CC(C)Nc1nc(Cl)nc(NC(C)C)n1`, “inactive”; to `O=P(O)(O)CCCl`, “inactive”.
Turning to `CO/N=C(/C1=NOCCO1)c1ccccc1Oc1ncnc(Oc2ccccc2Cl)c1F`, the AC50 was 3.17 µM (active).
As for `CC(C)=CC1C(C(=O)OCc2coc(Cc3ccccc3)c2)C1(C)C` (stereo not drawn), the result was inactive.
The same measure, in the same setting: to `O=c1n(Cl)c(=O)n(Cl)c(=O)n1Cl` belongs “inactive”.
Same read-out and setting: to `Nc1c(Cl)c(F)nc(OCC(=O)O)c1Cl` belongs “inactive”.
Same read-out and setting: to `CCCN(CC)CC1COC2(CCC(C(C)(C)C)CC2)O1` (stereo not drawn) belongs “inactive”; to `Nc1cnn(-c2ccccc2)c(=O)c1Cl`, “inactive”.
`Nc1c(Cl)c(Cl)nc(C(=O)O)c1Cl`: the call was inactive.
As for `CS(=O)(=O)c1cc(C(F)(F)F)ccc1C(=O)c1cnoc1C1CC1`, the result was inactive.
Take `COC(=O)NC(=S)Nc1ccccc1NC(=S)NC(=O)OC`: the call was inactive.
Same read-out and setting: to `O=C(O)c1c(Cl)ccc2cc(Cl)cnc12` belongs “inactive”; to `N#CN=C1SCCN1Cc1ccc(Cl)nc1`, “inactive”.
Same read-out and setting: for `CC(C)C1(C)N=C(c2ncccc2C(=O)O)NC1=O` (stereo not drawn) the value was “inactive”.
Same read-out and setting: to `C=C(C)CN(CC)c1c([N+](=O)[O-])cc(C(F)(F)F)cc1[N+](=O)[O-]` belongs “inactive”; to `CCN(CC)C(=O)C(C)Oc1cccc2ccccc12` (stereo not drawn), “inactive”.
Regarding `Cc1c(COC(=O)[C@@H]2[C@H](/C=C(\Cl)C(F)(F)F)C2(C)C)cccc1-c1ccccc1`, the compound was called inactive.
The same measure, in the same setting: to `CCCCC(O)(Cn1cncn1)c1ccc(Cl)cc1Cl` (stereo not drawn) belongs “inactive”.
In the case of `Clc1cccc(C(Cl)(Cl)Cl)n1`, the outcome was inactive.
On the same count and under the same terms, to `CCCC(=NOCC)C1=C(O)CC(CC(C)SCC)CC1=O` (stereo not drawn) belongs “inactive”; to `CCOc1cc(C(C)(C)C)ccc1C1COC(c2c(F)cccc2F)=N1` (stereo not drawn), “inactive”.
Take `CNC(=O)N(C)c1nnc(C(C)(C)C)s1`: the call was inactive.
Same read-out and setting: for `CC(C)N1C(=O)c2ccccc2NS1(=O)=O` the value was “inactive”; for `CSC(=O)c1c(C(F)F)nc(C(F)(F)F)c(C(=O)SC)c1CC(C)C`, “inactive”.
For `COCC(C)N(C(=O)CCl)c1c(C)csc1C` (stereo not drawn), the AC50 was 29.2 µM (active).
Turning to `COP(=S)(OC)SCn1nnc2ccccc2c1=O`, the result was inactive.
Same read-out and setting: for `COc1ccc(-c2ccccc2)cc1NNC(=O)OC(C)C` the value was “inactive”; for `COP(=O)(OC)O/C(C)=C/C(=O)N(C)C`, “inactive”; for `COc1cc(OC)nc(NC(=O)NS(=O)(=O)c2ncccc2OCC(F)(F)F)n1`, “inactive”.
Same read-out and setting: to `OC(c1ccc(Cl)cc1)(c1ccc(Cl)cc1)C(Cl)(Cl)Cl` belongs “inactive”.
On the same count and under the same terms, to `CS(=O)(=O)c1ccc(C(=O)C2C(=O)CCCC2=O)c([N+](=O)[O-])c1` belongs “inactive”; to `Clc1nc(Cl)nc(Nc2ccccc2Cl)n1`, “inactive”.
`O=C1C2CC=CCC2C(=O)N1SC(Cl)(Cl)Cl` (stereo not drawn): the AC50 is 43.5 µM (active).
